An excerpt weighted towards active compounds, which were near 4.1% of everything screened.
hgDAF12 agonist = activates the H. glycines DAF-12 receptor ligand-binding domain; HEK293 GAL4-hgDAF12 UAS-luciferase reporter, agonist luminescence; normalized to butyrate control; activation, % at 6.8 µM; actives 1.8% (n = 370,000); AID 687014;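 active means activation above a cutoff set at the mean of all screened compounds plus 3 SD, cut at about 10% in these data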
ssDAF12 agonist = S. stercoralis DAF-12 activation, primary screen | HEK293 ssDAF-12/GRIP1 lit1-tk-luc reporter, luminescence; % of 3 µM dafachronic acid response | actives 1% (n = 370,000) | activation, % at 6.8 µM;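 active means activation above the mean over all tested compounds plus 3 SD, cut at about 0.9% in these data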
DAX1 inh-1 = blocks DAX1 repression of SF-1 activated StAR promoter; HEK293T StAR-luciferase reporter, SF-1/DAX-1 repression relief; AID 652010; inhibition, % at 6.8 µM; actives 1.1% (n = 370,000);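 active means inhibition above the mean over all tested compounds plus 3 SD, cut at about 3.6% in these data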;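 further: higher inhibition means more luminescence from relief of DAX-1 repression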
hcDAF12 agonist = activates DAF-12 receptor from parasite H. contortus; actives 1.4% (n = 370,000); activation, % at 6.8 µM; HEK293 hcDAF-12 lit1-tk-luc reporter, luminescence; 0% DMSO, 100% Δ7-dafachronic acid; AID 652067;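 active means activation above the mean of all tested compounds plus 3 SD, cut at about 5.5% in these data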
DAX1 inh-2 = NR0B1 (DAX1) inhibition; HEK293 Gal4-DAX1 luciferase reporter, luminescence; inhibition, % at 6.75 µM; actives 0.99% (n = 340,000); AID 504766;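 active means inhibition above the mean over all tested compounds plus 3 SD, cut at about 4.2% in these data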;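 further: inhibition shows as a rise in luminescence from relieved DAX1 repression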
Target sequence (P51843 207-470 limits assumed): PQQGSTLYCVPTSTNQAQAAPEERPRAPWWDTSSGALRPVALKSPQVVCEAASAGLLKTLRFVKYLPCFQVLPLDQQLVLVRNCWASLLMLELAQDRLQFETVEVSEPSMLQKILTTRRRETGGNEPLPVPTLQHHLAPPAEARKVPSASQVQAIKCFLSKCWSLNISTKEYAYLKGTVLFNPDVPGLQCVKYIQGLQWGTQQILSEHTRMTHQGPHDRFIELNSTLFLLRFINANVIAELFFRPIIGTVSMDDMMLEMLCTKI
Of the large screens only hits and unclear results are named; the others gave an inactive call.

O=C(C1CCCO1)N1CCc2ccccc21 (stereo unspecified)	ssDAF12 agonist 1.8
O=C(Nc1ccc2c(c1)OCO2)C1CCCCC1	DAX1 inh-1 4.0
O=C(Nc1ccc(F)c([N+](=O)[O-])c1)c1ccc2c(c1)OCCO2	none
COc1ccc(-n2c(SCC(=O)Nc3ccc(Oc4ccccc4)cc3)nnc2-c2ccco2)cc1	none (no result: DAX1 inh-2)
COCC(C)n1c(C)cc(C(=O)COC(=O)c2cc(=O)[nH]c3ccccc23)c1C (stereo unspecified)	none
COc1ccc(C(=O)c2nc3c(n2O)CCCCC3)cc1	none
COc1ccc2cc(C(=O)NCCCN3CCCC3=O)[nH]c2c1	hcDAF12 agonist 6.2
CSc1nsc(SCC(=O)Nc2ccc(OC(C)=O)cc2)n1	hgDAF12 agonist 11
Cc1cccc(NS(=O)(=O)c2ccc(C(=O)N3CCN(c4ccccc4O)CC3)cc2)c1C	none
Cc1sc(N)nc1-c1ccc2c(c1)OCCO2	none
CCCc1[nH]n(-c2ccc(F)cc2)c(=O)c1C=NCC1CCCO1 (stereo unspecified)	none
Cc1cc(C)n(-c2nc3ccccc3[nH]c2=O)n1	DAX1 inh-2 4.3
Cc1cccc(NC(=O)CN2C(=O)N/C(=C/c3cc(C)n(-c4cccnc4)c3C)C2=O)c1	DAX1 inh-2 6.6
CCCCNC(=O)OC1CCC12CCC(c1ccccc1)CC2 (stereo unspecified)	none (no result: DAX1 inh-2)
O=C(Nc1ccc(F)cc1)C(c1ccccc1)N1CCN(CC(=O)N2CCCC2)CC1 (stereo unspecified)	none
COc1cccc(OC)c1C(=O)NC(=S)NNC(=O)[C@H]1C[C@@H]1c1ccccc1	ssDAF12 agonist 1.7
CCCOc1ccc(N2C(=O)CC(N(CCCO)C(=O)CC)C2=O)cc1 (stereo unspecified)	none
CCc1ccc(-c2csc(NC(=O)C3=COCCO3)n2)cc1	DAX1 inh-1 4.2
O=c1cc(N2CCN(c3ccnc4cc(Cl)ccc34)CC2)[nH]c(=O)n1C1CCCCC1	none (no result: DAX1 inh-1, DAX1 inh-2)
O=C(Nc1ccc(OC(F)(F)F)cc1)Nc1nc2ncccn2c1-c1ccc(C(F)(F)F)cc1	none (no result: DAX1 inh-2)
Cc1ccc(NC(=O)c2ccc3c(=O)n4c(nc3c2)CCCCC4)nc1	none
O=C(c1cccs1)c1coc2ccc(O)cc12	hgDAF12 agonist 12
CC(C)C(OC(=O)c1cc2c(s1)CCCCC2)C(=O)NC(N)=O (stereo unspecified)	hcDAF12 agonist 5.8
Cc1cccc(C(=O)N=c2sccn2C)c1[N+](=O)[O-]	hgDAF12 agonist 11.1, DAX1 inh-1 4.5
O=C(CSc1ccccn1)Nc1ccc(NC(=O)CSc2ccccn2)cc1	none
COc1cc(OC)cc(C(=O)N2CCC(N3CCCCCC3)CC2)c1	none
Cc1cccc(NC(=S)N(C)Cc2cn(C)c3ccccc23)c1	none
CCNC(=O)N(C)[C@H]1C[C@H]2c3[nH]c4cccc(-c5ccc6c(c5)OCO6)c4c3CCN2C[C@H]1[C@H](C)O	none (no result: DAX1 inh-2)
C=CCn1c(=O)c2ccccc2n2c(SCc3nc4ccccc4s3)nnc12	ssDAF12 agonist 1.2
COc1ccc(CN2CCC(CNC(=O)Nc3ccc(Cl)cc3)CC2)cc1	none (no result: DAX1 inh-2)
COc1ccc(CNC(=O)Cc2csc(NC(=O)Nc3ccccc3OC)n2)cc1	none
Cc1ccc(S(=O)(=O)N2CCCCC2)cc1NC(=O)Cn1cnc2c1c(=O)n(C)c(=O)n2C	none
O=C(NCc1ccccc1)C(c1ccncc1)n1c(=O)c(-c2ccco2)nc2ccccc21 (stereo unspecified)	none (no result: DAX1 inh-2)
CCOc1ccc2c(c1)C(=O)c1cc(OCC(=O)O)ccc1-2	none
O=C(/C=C/c1nc2ccccc2s1)N1CCCCCC1	hgDAF12 agonist 11
COc1ccc2nc(SCC(=O)C(C)(C)C)[nH]c2c1	DAX1 inh-2 4.5
COc1ccc(Cc2c(-c3ccccc3)nc3ccc(Cl)cn23)c(C)c1	none (no result: DAX1 inh-2)
Cc1cc(Br)c2nc(-c3cccc(Br)c3)c(Cc3cccc(Cl)c3)n2c1	none (no result: DAX1 inh-2)
O=C(Nc1ccc(Oc2ccccc2)cc1)C1CCCN1S(=O)(=O)c1cccc2cccnc12 (stereo unspecified)	none (no result: DAX1 inh-2)
CC(C)Cc1nnc(NC(=O)c2cc3c(s2)CCC3)s1	none
COc1cc(OC)c(Nc2cc(C)nc3nc(C)nn23)cc1Cl	DAX1 inh-2 7.2
COC(=O)C1=C(C)N(Cc2ccccc2C(F)(F)F)C(=NCc2ccc(C(F)(F)F)cc2)NC1c1cccc(F)c1 (stereo unspecified)	none (no result: DAX1 inh-2)
Cc1ccc(O)c(C2=Nc3ccccc3N=C(c3cccc([N+](=O)[O-])c3)C2)c1	none
COC(=O)[C@@H](Cc1c[nH]c2ccccc12)NCc1cccc(B(O)O)c1	hcDAF12 agonist 5.8
O=C1C=C(Nc2ccccc2C(=O)O)c2ccccc2C1=O	hcDAF12 agonist 6.3
S=C(NCc1ccc(Cl)cc1)OC1CCC12CCC(c1ccccc1)CC2 (stereo unspecified)	none (no result: DAX1 inh-2)
CCOC(=O)c1ccc2nc(C)c3c(c2c1)OC(C)C3 (stereo unspecified)	none
Cc1ccccc1OCC(=O)Nc1ccc2c(c1)OCO2	none
CCOc1ccc(NS(=O)(=O)c2cccc(C(=O)N3CCN(C/C=C/c4ccccc4)CC3)c2)cc1	none
CCN(C(=O)CSc1nnc(-c2cccnc2)n1Cc1ccco1)c1ccccc1C	none (no result: DAX1 inh-2)
COc1ccc(N=Cc2nc(-c3ccccc3)oc2OC(C)=O)cc1	none
Cc1ccn2c(NC3CCCCC3)c(C)nc2c1	DAX1 inh-2 5.1
Cc1ccc(NCc2nnc(SCC(N)=O)n2CC2CCCO2)c(C)c1 (stereo unspecified)	DAX1 inh-2 5.5
CN(Cc1nc(-c2ccccc2)no1)C1CCOCC1	hgDAF12 agonist 11.1, DAX1 inh-2 4.8
O=C(CSc1nnnn1C1CCCC1)NCCc1ccccc1	DAX1 inh-2 5.3
COC(=O)C1=C(C)Nc2ccc(C)cc2S1	DAX1 inh-2 4.2
Cc1nn(CCOc2ccccc2)c(=O)n1-c1c(F)cccc1F	hgDAF12 agonist 11
COc1ccc(S(=O)(=O)NCc2ccncc2)cc1OC	none
CC(=O)NNC(=O)c1cc2c3ccccc3n(C)c2s1	none
Cn1cc(C=CC(=O)O)c2nccnc21	ssDAF12 agonist 1.3
Cc1ccc(S(=O)(=O)Nc2c(C(=O)O)[nH]c3ccccc23)cc1C	hcDAF12 agonist 5.8
Cc1nn(C)c(C(=O)N2CCc3ccccc32)c1Br	none
CCC1=C(c2ccc(OC)cc2)CCC(C(=O)O)C1C (stereo unspecified)	ssDAF12 agonist 61
CCCN1CCC(=O)N(CCSc2ccccc2)CC1	hgDAF12 agonist 10.6
CSCCCNc1nc(C)nc2c1nnn2Cc1ccccc1	none (no result: DAX1 inh-2)

Source: PubChem BioAssay (The Scripps Research Institute Molecular Screening Center)
